Laboratory results from PubChem BioAssay.
Activity calls are given as the source filed them.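 Rule for the calls: active = fluorescence slope after compound addition differing from the mean of all screened samples at 99.7% confidence, in either direction; inactive = the rest.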

biological target: Alpha-2C adrenergic receptor (Homo sapiens) (UniProt P18825); assay: compounds altering alpha2C-coupled GIRK flux – cell-based, HEK293 alpha2C/GIRK1/2, thallium flux, primary screen (AID 624); conditions: thallium flux BTC fluorescence, at 10 µM, actives lie on both sides;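 note: slope of fluorescence ratio to pre-addition baseline per second over 15 to 24 s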
Sequence (P18825 whole entry, looked up): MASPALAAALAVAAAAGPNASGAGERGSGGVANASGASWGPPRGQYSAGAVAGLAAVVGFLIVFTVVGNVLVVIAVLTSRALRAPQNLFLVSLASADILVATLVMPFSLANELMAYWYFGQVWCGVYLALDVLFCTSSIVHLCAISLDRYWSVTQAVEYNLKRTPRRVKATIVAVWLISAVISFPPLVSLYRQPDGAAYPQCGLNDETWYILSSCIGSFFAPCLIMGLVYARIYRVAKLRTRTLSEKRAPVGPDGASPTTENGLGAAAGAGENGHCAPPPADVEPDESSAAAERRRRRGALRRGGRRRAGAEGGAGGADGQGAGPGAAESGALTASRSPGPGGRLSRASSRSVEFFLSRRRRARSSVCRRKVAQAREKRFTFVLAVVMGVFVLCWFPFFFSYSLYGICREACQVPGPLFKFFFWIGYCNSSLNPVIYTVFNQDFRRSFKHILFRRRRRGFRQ

slope, inactive:
CN1Cc2c(N)cccc2C(c2ccccc2)C1 (centres undefined) 0.00524
Cc1cn([C@H]2C=C[C@@H](CO)O2)c(=O)[nH]c1=O 0.00508
C[C@H]1C[C@H]2[C@@H]3CCC4=CC(=O)C=C[C@]4(C)[C@@]3(Cl)[C@@H](O)C[C@]2(C)[C@@]1(O)C(=O)CO 0.00488
CCCC1O[C@@H]2C[C@H]3[C@@H]4CCC5=CC(=O)C=C[C@]5(C)[C@H]4[C@@H](O)C[C@]3(C)[C@]2(C(=O)CO)O1 (some centres undefined) 0.00479
CNCCC(Oc1ccc(C(F)(F)F)cc1)c1ccccc1 (centres undefined) 0.00359
Clc1ccc(Cn2c(CN3CCCC3)nc3ccccc32)cc1 0.00478
CC(C)NCC(O)COc1ccc(CC(N)=O)cc1 (centres undefined) 0.00481
CC(C)C[C@H]1C(=O)N2CCC[C@H]2[C@]2(O)O[C@](NC(=O)[C@@H]3C=C4c5cccc6[nH]c(Br)c(c56)CC4N(C)C3)(C(C)C)C(=O)N12 (some centres undefined) 0.00416
CC(=O)OCC1=C(C(=O)O)N2C(=O)[C@@H](NC(=O)Cc3cccs3)[C@H]2SC1 0.00483
Cc1cccc(Nc2ccccc2C(=O)O)c1C 0.00454
CC(COc1ccccc1)N(CCCl)Cc1ccccc1 (centres undefined) 0.00427
Cc1cc(C)nc(NS(=O)(=O)c2ccc(N)cc2)n1 0.00415
COc1cc(C2C(C#N)=C(N)Oc3cc(N)ccc32)cc(OC)c1OC (centres undefined) 0.00523
CN(C)CCCC1(c2ccc(F)cc2)OCc2cc(C#N)ccc21 (centres undefined) 0.00413
